Assay results: the supplement of paper PMC8728848
Only a selection was taken, and the strongest signals are over-represented in it overall.

What was measured:
Assay in all cases: glycan array binding signal (z-score within array); higher = stronger binding
Conditions in all cases: glycan notation: IUPAC condensed, linker removed
[1] = target: Fuc(a1-2)Gal(b1-3)GlcNAc(b1-3)[Fuc(a1-2)Gal(b1-3)GlcNAc(b1-6)]GalNAc
Method in brief: (§1)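 Glycan array data came from 3228 arrays in the Consortium for Functional Glycomics database, and only arrays with an available protein sequence were kept. Glycan names were put into IUPAC-condensed notation, and columns mapping to the same glycan were averaged. The binding signal is a within-array Z-score, averaged across arrays of one protein sequence run at different concentrations or buffers and across linkers. A negative Z-score can be read as non-binding.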

[2] = target: Fuc(a1-2)Gal(b1-4)Fuc(a1-3)]GlcNAc(b1-2)Man(a1-3)[Fuc(a1-2)Gal(b1-4)[Fuc(a1-3)]GlcNAc(b1-2)Man(a1-6)]Man(b1-4)GlcNAc(b1-4)GlcNAc
Method in brief: as §1

[3] = target: Fuc(a1-2)Gal(b1-4)GlcNAc(b1-2)Man(a1-3)[Fuc(a1-2)Gal(b1-4)GlcNAc(b1-2)Man(a1-6)]Man(b1-4)GlcNAc(b1-4)GlcNAc
Method in brief: as §1

[4] = target: Fuc(a1-2)Gal(b1-4)[Fuc(a1-3)]GlcNAc(b1-2)Man(a1-3)[Fuc(a1-2)Gal(b1-4)[Fuc(a1-3)]GlcNAc(b1-2)Man(a1-6)]Man(b1-4)GlcNAc(b1-4)[Fuc(a1-6)]GlcNAc
Method in brief: as §1

[5] = target: Fuc(a1-2)Gal(b1-4)[Fuc(a1-3)]GlcNAc(b1-3)Gal(b1-4)[Fuc(a1-3)]GlcNAc
Method in brief: as §1

[6] = target: Fuc(a1-2)[Gal(a1-3)]Gal(b1-3)GalNAc(b1-3)Gal(a1-4)Gal(b1-4)Glc
Method in brief: as §1

[7] = target: Fuc(a1-2)[Gal(a1-3)]Gal(b1-4)Glc
Method in brief: as §1

[8] = target: Fuc(a1-2)[Gal(a1-3)]Gal(b1-4)[Fuc(a1-3)]Glc
Method in brief: as §1

[9] = target: Fuc(a1-2)[GalNAc(a1-3)]Gal
Method in brief: as §1

[10] = target: Fuc(a1-2)[GalNAc(a1-3)]Gal(b1-3)GlcNAc(b1-3)GalNAc
Method in brief: as §1

[11] = target: Fuc(a1-2)[GalNAc(a1-4)]Gal(b1-4)GlcNAc
Method in brief: as §1

[12] = target: Fuc(a1-3)[Gal(b1-4)]GlcNAc(b1-3)Gal(b1-4)[Fuc(a1-3)]GlcNAc
Method in brief: as §1

[13] = target: Gal(b1-3)GalNAc(b1-3)Gal(a1-4)Gal(b1-4)Glc
Method in brief: as §1

[14] = target: Gal(b1-3)GlcNAc(b1-3)Gal(b1-4)Glc
Method in brief: as §1

[15] = target: Gal(b1-3)[Fuc(a1-4)]GlcNAc(b1-2)Man(a1-3)[Gal(b1-3)[Fuc(a1-4)]GlcNAc(b1-2)Man(a1-6)]Man(b1-4)GlcNAc(b1-4)[Fuc(a1-6)]GlcNAc
Method in brief: as §1

[16] = target: Gal(b1-4)GlcNAc(b1-3)Gal(b1-4)Glc
Method in brief: as §1

[17] = target: Gal(b1-4)GlcNAc(b1-3)Gal(b1-4)GlcNAc(b1-2)[Gal(b1-4)GlcNAc(b1-3)Gal(b1-4)GlcNAc(b1-6)]Man(a1-6)[Gal(b1-4)GlcNAc(b1-3)Gal(b1-4)GlcNAc(b1-2)Man(a1-3)]Man(b1-4)GlcNAc(b1-4)[Fuc(a1-6)]GlcNAc
Method in brief: as §1

[18] = target: Gal(b1-4)GlcNAc(b1-3)Gal(b1-4)GlcNAc(b1-3)Gal(b1-4)GlcNAc(b1-3)Gal(b1-4)GlcNAc(b1-2)[Gal(b1-4)GlcNAc(b1-3)Gal(b1-4)GlcNAc(b1-3)Gal(b1-4)GlcNAc(b1-3)Gal(b1-4)GlcNAc(b1-6)]Man(a1-6)[Gal(b1-4)GlcNAc(b1-3)Gal(b1-4)GlcNAc(b1-3)Gal(b1-4)GlcNAc(b1-3)Gal(b1-4)GlcNAc(b1-2)Man(a1-3)]Man(b1-4)GlcNAc(b1-4)[Fuc(a1-6)]GlcNAc
Method in brief: as §1

[19] = target: Gal(b1-4)GlcNAc(b1-3)Gal(b1-4)GlcNAc(b1-3)Gal(b1-4)GlcNAc(b1-3)Gal(b1-4)GlcNAc(b1-3)Gal(b1-4)GlcNAc(b1-2)[Gal(b1-4)GlcNAc(b1-3)Gal(b1-4)GlcNAc(b1-3)Gal(b1-4)GlcNAc(b1-3)Gal(b1-4)GlcNAc(b1-3)Gal(b1-4)GlcNAc(b1-6)]Man(a1-6)[Gal(b1-4)GlcNAc(b1-3)Gal(b1-4)GlcNAc(b1-3)Gal(b1-4)GlcNAc(b1-3)Gal(b1-4)GlcNAc(b1-3)Gal(b1-4)GlcNAc(b1-2)Man(a1-3)]Man(b1-4)GlcNAc(b1-4)[Fuc(a1-6)]GlcNAc
Method in brief: as §1

[20] = target: Gal(b1-4)GlcNAc(b1-3)[Fuc(a1-3)GlcNAc(b1-6)]Gal(b1-4)Glc
Method in brief: as §1

[21] = target: Gal6P(b1-4)GlcNAc
Method in brief: as §1

[22] = target: Gal6S(b1-4)GlcNAc6S
Method in brief: as §1

[23] = target: GalNAc(b1-3)Gal(a1-6)Gal(b1-4)Glc
Method in brief: as §1

B1: WGA (Triticum vulgare) (protein)
chain: QRCGEQGSNMECPNNLCCSQYGYCGMGGDYCGKGCQNGACWTSKRCGSQAGGATCPNNHCCSQYGHCGFGAEYCGAGCQGGPCRADIKCGSQSGGKLCPNNLCCSQWGFCGLGSEFCGGGCQSGACSTDKPCGKDAGGRVCTNNYCCSKWGSCGIGPGYCGAGCQSGGCDAVFAGAITANSTLLAE
Question: How did the “glycan array binding signal (z-score)” value [1] turn out when B1 was run?
Answer: -0.344

Question: And the “glycan array binding signal (z-score)” value [2]?
Answer: -0.173

Question: And the “glycan array binding signal (z-score)” value [3]?
Answer: -0.197

Question: What about the “glycan array binding signal (z-score)” value [4] of the same binder?
Answer: -0.297

Question: And the “glycan array binding signal (z-score)” value [5]?
Answer: -0.365

Question: And the “glycan array binding signal (z-score)” value [6]?
Answer: -0.364

Question: And the “glycan array binding signal (z-score)” value [7]?
Answer: -0.359

Question: What about the “glycan array binding signal (z-score)” value [8] of the same binder?
Answer: -0.309

Question: And the “glycan array binding signal (z-score)” value [9]?
Answer: -0.082

Question: And the “glycan array binding signal (z-score)” value [10]?
Answer: -0.299

Question: And the “glycan array binding signal (z-score)” value [11]?
Answer: 3

Question: And the “glycan array binding signal (z-score)” value [12]?
Answer: -0.381

Question: What about the “glycan array binding signal (z-score)” value [13] of the same binder?
Answer: -0.328

Question: And the “glycan array binding signal (z-score)” value [14]?
Answer: -0.373

Question: What about the “glycan array binding signal (z-score)” value [15] of the same binder?
Answer: -0.172

Question: And the “glycan array binding signal (z-score)” value [16]?
Answer: -0.341

Question: What about the “glycan array binding signal (z-score)” value [17] of the same binder?
Answer: -0.132

Question: And the “glycan array binding signal (z-score)” value [18]?
Answer: 0.022

Question: And the “glycan array binding signal (z-score)” value [19]?
Answer: 0.244

Question: What about the “glycan array binding signal (z-score)” value [20] of the same binder?
Answer: -0.275

Question: What about the “glycan array binding signal (z-score)” value [21] of the same binder?
Answer: -0.418

Question: What about the “glycan array binding signal (z-score)” value [22] of the same binder?
Answer: -0.371

Question: What about the “glycan array binding signal (z-score)” value [23] of the same binder?
Answer: -0.316
